Assay outcomes (PubChem BioAssay)
CF NFkB block: blocks PAF-induced NF-kB reporter in cystic fibrosis cells; KKLEB NF-kB-GFP reporter, GFP fluorescence overnight; inhibition, % at 5 µM; 360,000 tested, 0.86% active; AID 588850;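 active = at least 50% inhibition at 5 µM, scaled per plate between neutral and stimulator controls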;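 also: PAF is a Pseudomonas aeruginosa culture filtrate used as stimulus; plate controls were PAF-stimulated DMSO wells for no effect and unstimulated DMSO wells for full effect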
TWEAK-Fn14 inh: inhibitors of TWEAK-Fn14 interaction signaling. TWEAK-stimulated Fn14 reporter cells, luciferase luminescence, 8 h. inhibition, % at 10 µM. 360,000 tested, 2% active. AID 1159606; in the data active = inhibition above about 50%
KKLEB cytotox: reduces viability of KKLEB cystic fibrosis airway cells; activity change (cytotoxicity), % at 5 µM; KKLEB CF airway cells viability, ATPlite luminescence, overnight; hits give low values; cells stimulated with P. aeruginosa culture filtrate; 360,000 tested, 0.36% active;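 active = corrected activity change at or below -50% at 5 µM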
HIF-2a inh: blocks HIF-2a reporter activity | 786-0 RCC cells HIF-2a reporter, luciferase luminescence, overnight | inhibition, % at 18.8 µM | 360,000 tested, 0.72% active;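 active = inhibition of the luminescence signal of 40% or more relative to plate controls, in a single-dose primary screen at 18.75 µM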
Peg3 promoter: inhibitors of Peg3 promoter; HeLa PEG-Prom luciferase reporter, luminescence, overnight; inhibition, % at 20 µM; 360,000 tested, 1.7% active;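 active = inhibition of at least 50% at 20 µM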
TROY signal inh: blocks TROY-dependent signaling in reporter cells; Q293 LMP1-TROYcd NF-kB luciferase reporter, 4 h; inhibition, % at 10 µM; 360,000 tested, 0.98% active;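 active = compounds whose plate-normalised and pattern-corrected inhibition of the luciferase reporter signal at the single screening dose is 50% or more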
Active calls of the source: *; . = no result given; ! = repeats disagree. In the library only some 4% were active in any assay of this set; here they are far more common.

SMILES	CF NFkB block	TWEAK-Fn14 inh	KKLEB cytotox	HIF-2a inh	Peg3 promoter	TROY signal inh
COc1cc([C@@H]2[C@H]3CN(C)CC=C3C(C#N)=C(N)C2(C#N)C#N)cc2c1OCO2	-11.9	63.4*!	-0.2	10.7	-0.3	60.1*!
CC(=O)N=c1sc2cc(C)ccc2n1C	-9.8	51.9*	-0.3	-2.7	-122.7	4.4
COc1cc(/C=N/Nc2snc(SC)c2C#N)cc(OC)c1OC	4.6	91.6*	-11.6	-48.2	-0.5	.
CCc1ccc(NC(=O)[C@H](Cc2c[nH]c3ccccc23)NC(=O)[C@@H]2Cc3ccccc3CN2)cc1	-16.5	-16.3	6.7	-87.6	-68.8	-4.5
CC1CCN(C(=O)CCN2C(=O)/C(=C/c3cccs3)SC2=S)CC1	15.4	39.0	-9.3	22.7	93.8*	-9.2
N#C/C(=N\Nc1ccc([N+](=O)[O-])cc1)C(N)=S	23.6	33.1	0.7	-167.5	-43.5	44.0
COc1ccc(N=C2C(=O)Nc3ccc(C)c(Br)c32)cc1	-1.6	-12.9	-4.6	10.2	7.3	-7.1
Cc1ccc(C)n1-c1ccc(-c2ccnc(N)n2)cc1	13.1	30.3	5.3	-51.6	-27.6	-30.0
Nc1ccc(OC(=O)Nc2ccc(O)cc2)cc1	2.2	66.3*	1.2	77.5*	13.9	-3.5
O=C(CCN1N=C(c2ccccc2)CCC1=O)NCC1COc2ccccc2O1 (stereo not given)	-4.4	74.7*	3.7	13.9	15.8	11.7
COc1cc(/C=C/C(=O)N2CCOCC2)ccc1OCc1ccccc1	-3.5	-23.3	1.6	-11.9	8.8	-11.7
CCOC(=O)Cc1cc(OC)c(OC)cc1Cc1cc(OC)c(OC)cc1CC(=O)OCC	-5.3	79.6*	4.8	-5.2	-52.5	8.6
O=C(C=P(c1ccccc1)(c1ccccc1)c1ccccc1)c1ccccc1-c1ccccc1C(=O)C=P(c1ccccc1)(c1ccccc1)c1ccccc1	91.1*	47.2	-78.7*	95.1*	99.5*	30.7
CC12CCC(=O)C=C1CCC1C2C(=O)CC2(C)C1CCC2(O)C(=O)CO (stereo not given)	11.1	-12.7	-4.1	12.7	4.8	2.5
CC(C)(C)c1ccc(C(=O)NC(=S)Nc2nc3c(s2)CCCC3)cc1	-3.2	81.6*	-15.1	-24.0	-128.4	83.5*
O=C1[C@H](Cc2ccccc2)NCCCC[C@@H](c2ccco2)N1Cc1ccccc1	21.4	3.2	-12.9	6.6	6.0	13.0
CCCn1c(NC(=O)c2ccc(Cl)c(S(=O)(=O)N3CCCC3)c2)nc2ccccc21	-4.3	60.3*	-7.0	12.3	53.4*	34.4
Cc1cc(C(=O)COC(=O)c2ccc(O)cc2O)c(C)n1-c1ccc(OC(F)F)cc1	16.5	14.6	17.9	12.2	-1.2	3.5
COc1ccc(CC(N)c2csc(Nc3nncc4ccccc34)n2)cc1 (stereo not given)	7.1	1.7	-17.1	-9.1	121.1*	-11.1
Cc1ccccc1C(=O)NNC(=O)c1cc(N)cc([N+](=O)[O-])c1	-0.2	-15.3	4.2	14.4	6.6	57.3*
CCNc1ccc(C(=O)OCC(=O)Nc2cc(C)on2)cc1[N+](=O)[O-]	-32.5	-25.3	5.7	0.9	28.4	-16.8
CCOC(=O)c1c(NC(=O)COC(=O)Cn2cnc3ccccc32)sc2c1CCC(C)C2 (stereo not given)	18.4	2.1	-1.7	-15.5	0.8	-19.2
COC(=O)CCC(NS(=O)(=O)OCC(Cl)(Cl)Cl)c1ccccc1 (stereo not given)	2.7	1.9	-0.1	13.9	-6.8	-12.7
CC1CN(C(=O)Nc2ccc(F)cc2F)CC(C)O1 (stereo not given)	16.0	-9.7	3.8	9.4	7.7	-1.3
COc1cc(CC(=O)N2CCc3ccccc32)cc(OC)c1OC	-10.6	10.4	-9.1	11.3	4.4	15.1
SMILES	CF NFkB block	TWEAK-Fn14 inh	KKLEB cytotox	HIF-2a inh	Peg3 promoter	TROY signal inh
Cc1ccccc1N1CC(=O)Nc2c(oc3nc(-c4ccccc4)cc(C)c23)C1=O	15.8	-48.5	-0.7	21.4	-0.9	16.4
COCCNC(=O)CSc1ccccc1C(=O)O	-9.8	1.3	4.0	14.9	6.6	-18.3
Cc1ccc2c(=O)n3c(nc2c1)C(Cc1ccc(O)cc1)NC(=O)c1cc2ccccc2cc1-3 (stereo not given)	-6.8	7.9	-10.7	0.7	62.2*	36.8
CC(CCC(C)C(C)(C)C)[C@@H]1CC[C@H]2C3C[C@H](OS(O)(=S)=S)[C@H]4C[C@H](OS(O)(=S)=S)[C@@H](OS(O)(=S)=S)C[C@]4(C)[C@H]3CC[C@]12C (stereo not given in full) (tested in a mixture with another compound)	29.8	-57.9	8.4	0.8	58.1*	36.4
O=C(NCCNC(=O)c1cccc(O)c1)c1cccc(O)c1	5.0	6.8	-1.2	12.0	1.1	24.7
Cc1cc(Nc2ccc(C(=O)O)cc2)nc(N)n1	19.1	8.4	-4.9	11.9	8.2	11.1
